# PubChem BioAssay AID777 (Sanford-Burnham Center for Chemical Genomics, 2007)
# About 19,000 (20%) of roughly 96,000 compounds were called active. These entries were drawn from the full list. Values without a mark were called inactive.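 The calls were made as follows: active = blocking of liver enzyme CYP2C9 beyond about 50% at 5 µM (limit read from the data); inactive = the rest.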
# Biological target: Cytochrome P450 2C9 (Homo sapiens) (UniProt P11712)
# Test: blockers of cytochrome P450 2C9 activity – biochemical, luminescence, ADME assay, primary screen (AID 777)
# Conditions: CYP2C9 Supersomes, luciferin-H conversion, at 5 µM, active compounds read high
# Chain of Cytochrome P450 2C9 (Homo sapiens) (P11712 whole entry, looked up): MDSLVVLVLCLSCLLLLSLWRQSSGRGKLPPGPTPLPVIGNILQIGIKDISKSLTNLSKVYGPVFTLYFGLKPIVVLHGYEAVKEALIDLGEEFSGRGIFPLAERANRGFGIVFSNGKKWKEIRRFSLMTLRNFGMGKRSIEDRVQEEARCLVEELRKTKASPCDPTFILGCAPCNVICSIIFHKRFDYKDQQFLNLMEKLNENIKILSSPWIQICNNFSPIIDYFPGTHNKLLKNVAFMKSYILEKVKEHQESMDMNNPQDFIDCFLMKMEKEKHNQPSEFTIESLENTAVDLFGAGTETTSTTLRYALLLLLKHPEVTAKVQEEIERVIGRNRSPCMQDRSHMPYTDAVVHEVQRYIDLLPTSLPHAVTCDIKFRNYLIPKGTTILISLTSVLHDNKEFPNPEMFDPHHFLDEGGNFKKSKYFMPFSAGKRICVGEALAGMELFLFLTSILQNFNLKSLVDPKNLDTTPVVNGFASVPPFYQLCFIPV
row,Compound,inhibition
1,CCCCOCCCNC(=O)c1ccccc1OCC,-187%
2,CCCCCN(C(=O)NC(=O)Nc1ccccc1OC)S(C)(=O)=O,68.3% (active)
3,COc1cc(/C=C2\SC(=S)N(Nc3ncc(C(F)(F)F)cc3Cl)C2=O)cc(OC)c1OC,4.4%
4,CC(C)(C)C(=O)Nc1ccc(C(=O)N/N=C/c2ccccc2OC(=O)c2ccc(Cl)cc2Cl)cc1,21.5%
5,Cc1nc(SCC(=O)Nc2cc(C)on2)c2c3c(sc2n1)CCCC3,-1.7%
6,CC1CN(c2cc(=O)n(-c3cccc(Br)c3)c(=O)[nH]2)CC(C)O1 (configuration not stated),-3.4%
7,O=C1N=C(N2CCOCC2)S/C1=C\C=C/c1ccccc1,-28.7%
8,CCOC(=O)C1CCN(Cc2coc3ccc(Cl)cc3c2=O)CC1,-49.2%
9,CCCOc1ccc(N2CC(C(=O)Nc3ccccn3)CC2=O)cc1 (configuration not stated),8.9%
10,CCN1C(=O)/C(=C2/Sc3ccccc3N2CCCS(=O)(=O)O)SC1=S,7%
11,COCCCNC(=O)CCc1nc2cccnc2n1Cc1ccc(OC)cc1,-1.2%
12,CCOc1ccc(CN(Cc2ccco2)S(=O)(=O)c2ccc(-n3cnnn3)c(OC)c2)cc1,65.1% (active)
13,O=C(c1ccco1)N1CCN(C(=O)C2CC(c3ccc(F)cc3)=NO2)CC1 (configuration not stated),5.7%
14,CC(C)C(C(=O)NC1CCCCC1)N(CC1CCCO1)C(=O)CNS(=O)(=O)c1ccc(F)cc1 (configuration not stated),-3.2%
15,COC(=O)c1cc(Cl)c(NC(=O)c2ccco2)cc1OC,-135%
16,Cn1nc(C(F)(F)F)c(C(=O)Nc2cccc(C(F)(F)F)c2)c1SCc1ccc(Cl)cc1,97.5% (active)

row,Compound,inhibition
1,Cc1cc(NC(=O)c2cccc(N3C(=O)CCC3=O)c2)no1,3.5%
2,O=C(NCCCNCc1ccccc1)c1ccc(/C=N/O)nc1,-11.5%
3,COc1cc(NS(=O)(=O)c2ccc(N=Cc3c(C)[nH]n(-c4ccccc4)c3=O)cc2)nc(OC)n1,-9.3%
4,CC1(C)C(=O)C2(CCCCC2)C(=O)OC1c1cccs1 (configuration not stated),-9.3%
5,Cc1ccc(C(=O)N2CCCC2)c(F)c1F,6.3%
6,CCOC(=O)c1c(C)oc2ccc(OCC(=O)N(CC)CC)cc12,-13.4%
7,CCOc1ccc2cc(C#N)c(SCC(=O)OC)nc2c1,21.4%
8,COc1ccc(-c2cc(C(F)(F)F)nc(S(C)(=O)=O)n2)cc1OC,4.2%
9,CCOc1ccccc1N=C1NC(=O)CS1,-11.8%
10,Cc1ccc(C(C(=O)NCc2ccco2)N(CC2CCCO2)C(=O)Cn2nnc3ccccc32)cc1 (configuration not stated),14.4%
11,COC(=O)CSC1=C(C#N)C(c2ccccc2OC)C(C(=O)OC)C(=O)N1 (configuration not stated),24%
12,COc1cccc(OCc2cc(/C=N/NC(=O)c3nc(Cl)c(Cl)c(N)c3Cl)ccc2OC)c1,84% (active)
13,Cc1cc(=O)n2nc(N3CCCC(C(=O)NCCC4=CCCCC4)C3)sc2n1 (configuration not stated),61.7% (active)
14,Cc1ccc(S(=O)(=O)N2CCOCC2)cc1C(=O)NCc1ccc(F)cc1,31.6%
15,COc1cccc(NC(=O)C(C)Oc2ccccc2)c1 (configuration not stated),56.1% (active)
16,O=C1OC(NC(=O)c2ccccc2)C(N2CCOCC2)=C1Cl (configuration not stated),-6.9%
